Measured values reported in PubChem BioAssay (EPA / NIEHS).
Some structures have more than one record in an assay (separate samples or runs), and their calls can disagree. Active and inactive are the calls of the source. How the source made its calls: active means hit-call score of the fitted dose curve at least 0.9, where 1 is the maximum; inactive means score below 0.9.

assay: BSK_3C_Vis: BioMAP Diversity Plus: 3C Assay for Morphology Visualization (AID 2283025); conditions: primary human endothelial cells (HUVEC);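 further: fitted both ways so gain or loss versus DMSO counts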
Protocol: BSK_3C is a cell-based, multiplexed-readout assay that uses umbilical vein endothelium, a human vascular primary cell, with measurements taken at 24 hours after chemical dosing in a 96-well plate.BSK_3C_Vis is an assay component measured in the BSK_3C assay. It measures NA related to cell morphology using light microscopy technology.Data from the assay component BSK_3C_Vis was analyzed into 1 assay endpoint. This assay endpoint, BSK_3C_Vis, was analyzed with bidirectional fitting relative to DMSO as the negative control and baseline of activity. Using a type of morphology reporter, gain or loss-of-signal activity can be used to understand changes in the background control. Furthermore, this assay endpoint can be referred to as a secondary readout, because this assay has produced multiple assay endpoints where this one serves a background control function. To generalize the intended target to other relatable targets, this assay endpoint is annotated to the cell morphology intended target family, where the subfamily is cell conformation.
The levels of cell surface (or secreted, indicated by the prefix "s") biomarker endpoints were measured by ELISA. Overt cytotoxicity to cells in confluent adherent cultures (all systems other than the BT system) was assessed by measuring total protein levels using sulforhodamine B (SRB) staining in parallel cultures at the time of biomarker measurements, indicated as SRB endpoints. For proliferation assays for adherent cell types, individual cell types are cultured at sub-confluence and relative cell numbers quantified by SRB staining at time points optimized for each system (48 h: 3C and CASM3C systems; 72 h: BT and HDF3CGF systems; 96 h: SAg system). SRB was performed by staining cells with 0.1% SRB after fixation with 10% TCA and reading wells at 560 nm.Viability and proliferation of PBMC (T cells) was quantified by Alamar Blue reduction for the SAg and BT systems. For PBMC viability (referred to as PBMC Cytotoxicity within the assay endpoint names), cells were plated (75,000/well in a 96-well plate) and then chemical samples added for 1 h before addition of activators, SEB and TSST-1 (20 ng/mL final concentration each). Cells were incubated for 90 h. Then, Alamar Blue (20 uL/well) (Invitrogen, Cat DAL1100) was added for 6 h, and the plates were read with a fluorescence microplate reader at 546/580 nm (excitation/emission). For PBMC proliferation, cells were plated and activated as above but incubated for only 16 h prior to addition of Alamar Blue. Plates were read after 6 h.

Row | SMILES | outcome | AC50
1 | COCC(C)N(C(=O)CCl)c1c(C)csc1C (stereo not given) | inactive | 39 µM (active)
2 | CCOP(=S)(OCC)Oc1nc(Cl)n(C(C)C)n1 | inactive | 
3 | CC1(C)CCC(=Cc2ccc(Cl)cc2)C1(O)Cn1cncn1 (stereo not given) | inactive | 
4 | CN=C=S | inactive | 
5 | CC(C)N1C(=O)N(c2ccccc2)CSC1=NC(C)(C)C |  | 16.3 µM (active)
6 | Cc1nc(N(C)C)nc(OC(=O)N(C)C)c1C | inactive | 
7 | COc1cc(OC)nc(NC(=O)NS(=O)(=O)c2ncccc2OCC(F)(F)F)n1 | inactive | 
8 | CCN(CC)c1nc(C)cc(OP(=S)(OC)OC)n1 | inactive | 
9 | CCC(C)n1c(=O)[nH]c(C)c(Br)c1=O (stereo not given) | inactive | 
10 | Cc1cc(C)nc(Nc2ccccc2)n1 | inactive | 
11 | CCOc1nc(C(Cl)(Cl)Cl)ns1 | inactive | 
12 | CC(C)C1(C)N=C(c2ncccc2C(=O)O)NC1=O (stereo not given) | inactive | 
13 | COC(=O)NC(=S)Nc1ccccc1NC(=S)NC(=O)OC | inactive | 
14 | N#CN=C1SCCN1Cc1ccc(Cl)nc1 | inactive | 
15 | CCOc1nc(F)cc2nc(S(=O)(=O)Nc3c(Cl)cccc3Cl)nn12 | inactive | 
16 | COCc1cnc(C2=NC(C)(C(C)C)C(=O)N2)c(C(=O)O)c1 (stereo not given) | inactive | 
17 | COP(=S)(OC)Oc1ccc([N+](=O)[O-])c(C)c1 |  | 39 µM (active)
18 | CCCCC(O)(Cn1cncn1)c1ccc(Cl)cc1Cl (stereo not given) | inactive | 
19 | CC(C)N1C(=O)c2ccccc2NS1(=O)=O | inactive | 
20 | C=C(C)CN(CC)c1c([N+](=O)[O-])cc(C(F)(F)F)cc1[N+](=O)[O-] |  | 20 µM (active)

Row | SMILES | outcome | AC50
21 | CCCCOCN(C(=O)CCl)c1c(CC)cccc1CC |  | 29.4 µM (active)
22 | CC1(C)C(C(=O)OC(C#N)c2cccc(Oc3ccccc3)c2)C1(C)C (stereo not given) |  | 39 µM (active)
23 | CCCCC(C#N)(Cn1cncn1)c1ccc(Cl)cc1 (stereo not given) |  | 9.8 µM (active)
24 | COP(=O)(OC)O/C(C)=C/C(=O)N(C)C | inactive | 
25 | CC(C)NC(=O)N1CC(=O)N(c2cc(Cl)cc(Cl)c2)C1=O | inactive | 
26 | CS(=O)(=O)c1cc(C(F)(F)F)ccc1C(=O)c1cnoc1C1CC1 | inactive | 
27 | Cc1cnc(C2=NC(C)(C(C)C)C(=O)N2)c(C(=O)O)c1 (stereo not given) | inactive | 
28 | O=c1n(Cl)c(=O)n(Cl)c(=O)n1Cl | inactive | 
29 | COc1ccc(-c2ccccc2)cc1NNC(=O)OC(C)C | inactive | 
30 | CCSC(=O)N1CCCCCC1 | inactive | 
31 | CCCN(CC)CC1COC2(CCC(C(C)(C)C)CC2)O1 (stereo not given) | inactive | 
32 | Nc1cnn(-c2ccccc2)c(=O)c1Cl |  | 39 µM (active)
33 | COC(=O)c1c(C(F)F)nc(C(F)(F)F)c(C2=NCCS2)c1CC(C)C | inactive | 
34 | COP(=S)(OC)SCn1nnc2ccccc2c1=O | inactive | 
35 | O=C(Nc1ccccc1-c1ccc(Cl)cc1)c1cccnc1Cl |  | 39 µM (active)
36 | COC(=O)NS(=O)(=O)c1ccc(N)cc1 | inactive | 
37 | CCN(CC)C(=O)C(C)Oc1cccc2ccccc12 (stereo not given) |  | 9.8 µM (active)
38 | CCCC(=NOCC)C1=C(O)CC(CC(C)SCC)CC1=O (stereo not given) |  | 39 µM (active)
39 | N#Cc1c(Cl)cccc1Cl | inactive | 
